Experiment [1] can be described thus: qHTS assay to identify small molecule antagonists of the glucocorticoid receptor (GR) signaling pathway - cell viability counter screen (AID 720693). Also: nearly all actives have a fitted effect of over 55% in size.
Experiment [2] can be described thus: qHTS assay to identify small molecule antagonists of the androgen receptor (AR) signaling pathway - cell viability counter screen (AID 743033; also: nearly all actives have a fitted effect of over 45% in size). On the technique in general: In qHTS, concentration-response curves come from the screen itself.
For experiment [3], the target named is Androgen receptor (Homo sapiens) (UniProt P10275). The experiment can be described thus: qHTS assay to identify small molecule antagonists of the androgen receptor (AR) signaling pathway (AID 743035; active = well fitted inhibition curve with a large enough effect in the signal ratio in the repeat runs, not every such curve was filed as active; inconclusive = weak or mixed curves, or effect the other way; inactive = no such curve, though single readings can be large or run the other way; the % refers to the signal ratio). The method in brief: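 Fluorescence from a beta-lactamase FRET substrate (LiveBLAzer B/G, 2 h, room temperature) measured inhibition of R1881-stimulated signaling in GeneBLAzer AR-UAS-bla HEK293 cells exposed to compound for 16 h at 37C.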
Sequence of Androgen receptor (Homo sapiens) (P10275 whole entry, looked up): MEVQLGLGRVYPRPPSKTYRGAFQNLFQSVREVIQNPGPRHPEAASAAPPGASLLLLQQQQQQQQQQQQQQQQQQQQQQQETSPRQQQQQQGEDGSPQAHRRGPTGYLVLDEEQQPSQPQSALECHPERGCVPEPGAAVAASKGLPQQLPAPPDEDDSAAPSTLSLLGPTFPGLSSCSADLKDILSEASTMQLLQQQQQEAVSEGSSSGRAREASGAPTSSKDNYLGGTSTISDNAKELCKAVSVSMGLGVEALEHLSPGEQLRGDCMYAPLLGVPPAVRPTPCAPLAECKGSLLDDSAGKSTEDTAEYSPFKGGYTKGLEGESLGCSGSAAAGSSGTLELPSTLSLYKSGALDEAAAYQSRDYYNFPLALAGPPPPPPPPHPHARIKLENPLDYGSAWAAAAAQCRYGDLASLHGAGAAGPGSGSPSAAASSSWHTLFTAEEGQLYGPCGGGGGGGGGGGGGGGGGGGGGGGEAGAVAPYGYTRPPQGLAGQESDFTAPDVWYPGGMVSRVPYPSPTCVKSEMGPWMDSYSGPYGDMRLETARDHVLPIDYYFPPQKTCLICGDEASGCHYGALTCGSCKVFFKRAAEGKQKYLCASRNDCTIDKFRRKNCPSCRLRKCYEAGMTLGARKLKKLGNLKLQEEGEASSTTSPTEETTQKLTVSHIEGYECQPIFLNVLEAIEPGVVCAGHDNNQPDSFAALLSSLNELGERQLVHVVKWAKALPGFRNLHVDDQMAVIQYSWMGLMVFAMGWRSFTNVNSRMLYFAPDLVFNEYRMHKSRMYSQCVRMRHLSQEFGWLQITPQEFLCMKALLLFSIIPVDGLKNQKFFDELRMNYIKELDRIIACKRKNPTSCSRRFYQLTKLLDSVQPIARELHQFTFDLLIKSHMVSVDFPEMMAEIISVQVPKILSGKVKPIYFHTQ

For experiment [4] the target is unchanged. The experiment can be described thus: qHTS assay to identify small molecule agonists of the androgen receptor (AR) signaling pathway (AID 743036; active = well fitted activation curve with a large enough effect in the signal ratio in the repeat runs, with a control signal flat, not every such curve was filed as active; inconclusive = weak or mixed curves, or effect the other way; inactive = no such curve, though single readings can be large or run the other way; the % refers to the signal ratio). A digest of the protocol: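 Agonist activity was scored by beta-lactamase reporter fluorescence in stably transfected HEK293 cells exposed to compounds for 16 h at 37C and 5% CO2. Substrate loading took 2 h at room temperature.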

Experiment [5] is described as follows: qHTS assay to identify small molecule antagonists of the androgen receptor (AR) signaling pathway using the MDA cell line - cell viability counter screen (AID 743041; also: nearly all actives have a fitted effect of over 45% in size; also: potency is read from the fitted curve at half-maximal effect). A digest of the protocol:
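MDA-kb2 AR-luc cells (MMTV-luciferase, AR/GR responsive) treated with compounds plus R1881 agonist for 16 h at 37C. CellTiter-Fluor added at 15.5 h; fluorescence read after 30 min in the same wells.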

Experiment [6] deals with Androgen receptor (Homo sapiens) (UniProt P10275). Description: qHTS assay to identify small molecule antagonists of the androgen receptor (AR) signaling pathway using the MDA cell line (AID 743042; also: nearly all actives have a fitted effect of over 55% in size). The method in brief: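 MDA-kb2 breast carcinoma cells carrying MMTV-luciferase (AR/GR responsive) were co-treated with compounds and the agonist R1881 for 16 h at 37C. Inhibition read as ONE-Glo luminescence; CellTiter-Fluor fluorescence measured in parallel for cytotoxicity.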

The nature of experiment [7]: qHTS assay to identify small molecule antagonists of the thyroid receptor (TR) signaling pathway (AID 743065). Also: nearly all actives have a fitted effect of over 55% in size. Also: potency is read from the fitted curve at half-maximal effect. The method in brief:
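GH3.TRE-Luc rat pituitary cells (two TREs driving luciferase) were dosed with compound, then stimulated with 1 nM T3 (final) for 23.5 h at 37 C. ONE-Glo luminescence was the read-out, with CellTiter-Fluor fluorescence as the cytotoxicity counter-screen.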

Experiment [8] has as its system thyroid hormone receptor (rat, GH3 cells). The experiment can be described thus: qHTS assay to identify small molecule agonists of the thyroid receptor (TR) signaling pathway (AID 743066; calls by dose curve).
Experiment [9] can be described thus: qHTS assay to identify small molecule antagonists of the estrogen receptor alpha (ER-alpha) signaling pathway - cell viability counter screen (AID 743074; calls by dose curve;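 also: HEK293 cells carrying ER-alpha-UAS-bla reporter stimulated with 17beta-estradiol; nearly all actives have a fitted effect of over 45% in size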; also: potency is read from the fitted curve at half-maximal effect).
A short description of experiment [10]: qHTS assay to identify small molecule antagonists of the estrogen receptor alpha (ER-alpha) signaling pathway using the BG1 cell line - cell viability counter screen (AID 743081).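 Also: compound given together with 17beta-estradiol as the ER stimulus; nearly all actives have a fitted effect of over 45% in size.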 Also: potency is read from the fitted curve at half-maximal effect.
The target in experiment [11] is Aromatase (Homo sapiens) (UniProt P11511). The experiment can be described thus: qHTS assay to identify aromatase inhibitors (AID 743083). Also: nearly all actives have a fitted effect of over 55% in size. Also: potency is read from the fitted curve at half-maximal effect.
Sequence of Aromatase (Homo sapiens) (P11511 whole entry, looked up): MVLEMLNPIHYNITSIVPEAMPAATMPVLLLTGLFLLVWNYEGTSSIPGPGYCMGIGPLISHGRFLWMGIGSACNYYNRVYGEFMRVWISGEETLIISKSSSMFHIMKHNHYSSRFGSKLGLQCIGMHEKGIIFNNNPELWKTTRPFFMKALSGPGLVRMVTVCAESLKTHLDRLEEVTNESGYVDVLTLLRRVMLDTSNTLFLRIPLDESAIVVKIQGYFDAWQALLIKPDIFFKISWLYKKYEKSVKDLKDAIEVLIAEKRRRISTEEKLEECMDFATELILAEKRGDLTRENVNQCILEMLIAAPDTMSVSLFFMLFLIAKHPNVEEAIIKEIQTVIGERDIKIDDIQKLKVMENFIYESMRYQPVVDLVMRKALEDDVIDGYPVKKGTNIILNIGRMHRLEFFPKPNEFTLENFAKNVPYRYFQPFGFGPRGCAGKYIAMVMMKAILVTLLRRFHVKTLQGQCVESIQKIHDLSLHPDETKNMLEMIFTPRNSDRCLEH
A short description of experiment [12]: qHTS assay for identifying genotoxic compounds that show differential cytotoxicity against isogenic chicken DT40 cell lines with known DNA damage response pathways - wild type cell line (AID 743012). Also: nearly all actives have a fitted effect of over 60% in size. Also: potency is read from the fitted curve at half-maximal effect. A digest of the protocol: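 Wild type DT40, 300 cells/well, ~0.5 h settle at 37 C/5% CO2; compounds in DMSO added by pintool; 40 h at 37 C/5% CO2; CellTiter-Glo, 30 min RT; luminescence.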

Experiment [13] is described as follows: qHTS assay for identifying genotoxic compounds that show differential cytotoxicity against isogenic chicken DT40 cell lines with known DNA damage response pathways - Rev3 mutant cell line (AID 743014). Also: nearly all actives have a fitted effect of over 55% in size. Also: potency is read from the fitted curve at half-maximal effect.
A short description of experiment [14]: qHTS assay for identifying genotoxic compounds that show differential cytotoxicity against isogenic chicken DT40 cell lines with known DNA damage response pathways - Rad54/Ku70 mutant cell line (AID 743015). Also: nearly all actives have a fitted effect of over 60% in size. Also: potency is read from the fitted curve at half-maximal effect.
A short description of experiment [15]: qHTS assay to identify small molecule antagonists of the thyroid receptor (TR) signaling pathway - cell viability counter screen (AID 743064). Also: nearly all actives have a fitted effect of over 50% in size. Also: potency is read from the fitted curve at half-maximal effect. A digest of the protocol: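 Same-well viability check: GH3.TRE-Luc cells stimulated with 1 nM T3 alongside test compound for 23.5 h, followed by CellTiter-Fluor fluorescence.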
Experiment [16] deals with Estrogen receptor (Homo sapiens) (UniProt P03372). Description: qHTS assay to identify small molecule antagonists of the estrogen receptor alpha (ER-alpha) signaling pathway (AID 743069; active = well fitted curve in the direction sought with a large enough effect in the signal ratio in the repeat runs, not every such curve was filed as active; inconclusive = weak or mixed curves, or effect the other way; inactive = no such curve, though single readings can be large or run the other way; the % refers to the signal ratio; also: potency is read from the fitted curve at half-maximal effect). The method in brief:
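HEK293 ER-alpha-UAS-bla GripTite cells, held overnight in 2% charcoal-stripped FBS, 5,000 cells/well, preincubated 4 h, then compound plus 17beta-estradiol for 18 h at 37C. Beta-lactamase read by LiveBLAzer B/G FRET substrate, 2 h at room temperature.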

Experiment [17] has the same target. The experiment can be described thus: qHTS assay to identify small molecule agonists of the estrogen receptor alpha (ER-alpha) signaling pathway (AID 743075; calls by dose curve).
Experiment [18] shares this target. The experiment can be described thus: qHTS assay to identify small molecule agonists of the estrogen receptor alpha (ER-alpha) signaling pathway using the BG1 cell line (AID 743079). Also: nearly all actives have a fitted effect of over 20% in size.
Experiment [19] can be described thus: qHTS assay to identify small molecule antagonists of the estrogen receptor alpha (ER-alpha) signaling pathway using the BG1 cell line (AID 743080; calls by dose curve; also: series mostly up to about 70 µM; nearly all actives have a fitted effect of over 25% in size). A digest of the protocol:
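Antagonist mode: compounds in DMSO were pinned onto BG1-Luc-4E2 cells alongside 17beta-estradiol agonist, incubated 21.5 h, and ERE-driven luciferase measured with ONE-Glo. Cytotoxicity was multiplexed using CellTiter-Fluor fluorescence.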

Experiment [20] deals with Androgen receptor (Homo sapiens) (UniProt P10275). The experiment can be described thus: qHTS assay to identify small molecule agonists of the androgen receptor (AR) signaling pathway using the MDA cell line (AID 743040; also: nearly all actives have a fitted effect of over 20% in size). The method in brief: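 MDA-kb2 breast carcinoma cells carrying MMTV-luciferase (responsive to AR and GR), plated 5 h then treated 16 h with compounds at 37C, 0% CO2. Read-out was ONE-Glo luminescence after 30 min at room temperature.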

“And” between values parts separate entries of the source, which are not always exact repeats. Equal entries are not always repeated. The source holds several records for some structures; these can differ, active in one and inactive in another. The source made the active and inactive calls. Unless noted, calls follow the shape of the dose curve; as a rule, active = well fitted curve in the direction sought with a large enough effect in the repeat runs; inconclusive = weak or mixed curves; inactive = no such curve, though single readings can be large; an effect the other way counts as inactive or inconclusive.

Sequence of Estrogen receptor (Homo sapiens) (P03372 whole entry, looked up): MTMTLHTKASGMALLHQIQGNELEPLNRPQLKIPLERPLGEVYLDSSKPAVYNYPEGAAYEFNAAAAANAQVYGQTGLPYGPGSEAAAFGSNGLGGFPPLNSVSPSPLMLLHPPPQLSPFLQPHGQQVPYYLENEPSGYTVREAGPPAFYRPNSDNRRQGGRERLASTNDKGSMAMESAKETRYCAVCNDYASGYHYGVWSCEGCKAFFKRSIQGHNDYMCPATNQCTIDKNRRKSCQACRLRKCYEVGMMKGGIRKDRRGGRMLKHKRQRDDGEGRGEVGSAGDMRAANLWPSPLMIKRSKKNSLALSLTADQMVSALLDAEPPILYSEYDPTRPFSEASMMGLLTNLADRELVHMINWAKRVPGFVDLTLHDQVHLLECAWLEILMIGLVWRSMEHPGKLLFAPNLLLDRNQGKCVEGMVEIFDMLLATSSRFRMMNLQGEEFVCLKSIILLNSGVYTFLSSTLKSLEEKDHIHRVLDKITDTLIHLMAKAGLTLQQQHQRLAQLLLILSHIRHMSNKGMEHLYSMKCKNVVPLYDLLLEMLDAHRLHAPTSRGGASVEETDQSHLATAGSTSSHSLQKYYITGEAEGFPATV

Consider `CCCCCC[N+](=O)[O-]`, for which the Potency entry in experiment [1], in experiment [2], in [3], in experiment [5], in [6] and in experiment [7] was “inactive” in each case. In addition, the Potency entry in experiment [8], in experiment [9], in experiment [10] and in experiment [11] was “inactive” in each case. Further, the outcome in [4] was inactive.

For `O=C1C(=O)c2cccc3cccc1c23`, the figures for the Potency in experiment [12], in experiment [13] and in [14] were 2.73 µM (active), 1.72 µM (active) and 2.43 µM (active), respectively. The Potency result in experiment [15], in experiment [8], in [16], in [17], in experiment [18] and in experiment [19] was “inactive” each time. For the same compound, the Potency entry in experiment [11] is “inactive”.

Regarding `O=C1NCN(c2ccccc2)C12CCN(CCCOc1ccc(F)cc1)CC2`, the Potency in [12] is 10.6 µM (active); in experiment [13], 13.3 µM (active); in experiment [14], 16.8 µM (active); in experiment [15], 13.3 µM (active); in experiment [7] it was 16.8 µM (active); in experiment [16] it was 10.7 µM [inconclusive] (active). For the same compound, the Potency in experiment [11] is 16.8 µM (active). Also, the Potency result in experiment [2], in experiment [9] and in experiment [17] was “inactive” in each case.

In the case of `O=C(CCl)c1ccc(Cl)cc1Cl`, the Potency in experiment [12] was 668 nM (active) and 1.72 µM (active); in [13], 1.06 µM (active) and 2.73 µM (active) and 17.1 µM (active); in experiment [14] it was 944 nM (active) and 2.43 µM (active); in [15] it was 1.33 µM (active) and 4.33 µM (active) and inactive; in [7] it was 1.5 µM (active) and 3.44 µM (active); in experiment [9], 38.9 µM (active). For the same compound, the Potency entry in experiment [2], in [20], in experiment [5], in [6], in [8] and in [16] was “inactive” throughout. Besides, the Potency entry in experiment [17], in [18], in experiment [19], in experiment [10] and in [11] was “inactive” each time. Besides, in experiment [4], the call was inactive.

Consider `O=C(NC(=O)c1c(F)cccc1F)Nc1cc(Cl)c(Oc2ncc(C(F)(F)F)cc2Cl)c(Cl)c1`, for which the Potency in [12] was 1.17 µM (active); in experiment [13], 2.08 µM (active); in experiment [14] it was 1.65 µM (active); in [15] it was 58.5 µM (active); in experiment [7], 8.27 µM (active). In addition, the Potency result in [20], in [5], in [8], in [17] and in experiment [10] was “inactive” each time.

In the case of `CCCC(Cn1cncn1)c1ccc(Cl)cc1Cl` (stereo unspecified), the Potency in [12] is 5.45 µM (active); in experiment [13], 6.11 µM (active); in experiment [14] it was 10.9 µM (active); in experiment [7] it was 61.1 µM (active); in experiment [11], 12.2 µM (active). In addition, the Potency result in experiment [8] and in [10] was “inactive” in each case.

`CCCN(CC1CC1)c1c([N+](=O)[O-])cc(C(F)(F)F)cc1[N+](=O)[O-]`: the Potency result in [12], in experiment [13], in experiment [14], in experiment [2], in experiment [8] and in experiment [16] was “inactive” throughout. For the same compound, the Potency entry in [9], in experiment [17], in experiment [18], in [19], in experiment [10] and in experiment [11] was “inactive” throughout.

For `O=S1(=O)OC(c2cc(Br)c(O)c(Br)c2)(c2cc(Br)c(O)c(Br)c2)c2ccccc21`, the Potency in [12] was 31.5 µM (active); in experiment [13], 28.1 µM (active); in [14], 25 µM (active); in experiment [5] it was 62.8 µM (active); in experiment [15], 49.9 µM (active); in [7], 28.1 µM (active). Also, the Potency in experiment [10] and in [11] was 22.3 µM (active) in each case. Besides, the Potency entry in experiment [2], in experiment [20], in experiment [8] and in [17] was “inactive” in each case.

Turning to `CC(=O)c1cc2c(cc1C)C(C)(C)C(C)CC2(C)C` (stereo unspecified), the Potency result in experiment [1], in experiment [2], in experiment [5], in experiment [15], in experiment [7] and in experiment [8] was “inactive” each time. Further, the Potency entry in experiment [9] and in experiment [10] was “inactive” in each case. The Potency in experiment [11] was 54.5 µM (active).

Regarding `C[N+](C)(C)CCCl`, the Potency result in experiment [12], in experiment [13], in experiment [14], in [2], in experiment [3] and in experiment [20] was “inactive” in each case. The Potency entry in experiment [5], in experiment [6], in experiment [15], in [7], in experiment [8] and in [16] was “inactive” throughout. In addition, the Potency entry in experiment [9], in experiment [18], in experiment [19], in [10] and in experiment [11] was “inactive” throughout.
